Experimental data as given in the supplement of paper PMC9262897, “Low-cost anti-mycobacterial drug discovery using engineered E. coli” (Nature Communications, 2022).
Counter-ions that a name gives are not always drawn. ± gives the standard deviation of the averaged measurements.

Key:
Test in all cases: growth (OD600 after 10 h); higher = more growth (less inhibition)
[1] = system: E. coli TESEC Alr+ wild-type control; details: compound 0.1 mM; raw OD600 reference: median of DMSO wells 0.241, cell-free background 0.041
Method: (§1)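 TESEC Mtb Alr E. coli, or the Alr+ wild-type control, in 384-well plates with Prestwick library compounds at 0.1 mM and 1% DMSO, across arabinose induction levels of 1E3 to 1E7 nM. Growth is read as OD600 after 10 h at 37 °C in triplicate biological replicates.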

E. coli TESEC Mtb Alr [2] = details: compound 0.1 mM
Method: as §1

E. coli TESEC Mtb Asd = details: compound 0.1 mM
Method: (§2)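 TESEC E. coli strains in which the native enzyme is deleted and replaced by arabinose-inducible Mtb Asd, DapB, CysH or TrpD, each grown in its selective medium. Strains were screened against the Prestwick library at 0.1 mM and 1% DMSO in 384-well format at low and high arabinose induction. Growth is read as OD600 after 10 h in triplicate.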

E. coli TESEC Mtb DapB = details: compound 0.1 mM
Method: as §2

[3] = system: E. coli TESEC Alr+ wild-type control; details: compound 0.1 mM; raw OD600 reference: median of DMSO wells 0.49, cell-free background 0.052
Method: (§3)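 TESEC Mtb Alr E. coli (ΔaraC ΔtolC ΔentC Δalr ΔdadX, arabinose-inducible Mtb Alr) or the Alr+ wild-type control strain, grown in defined M9-fructose medium without D-alanine in 96-well plates with Prestwick library compounds at 0.1 mM and 1% DMSO. Low Alr induction is 0.1 µM arabinose and high induction is 10 mM arabinose.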

E. coli TESEC Mtb Alr [4] = details: compound 0.1 mM; remark: listed apart in the source
Method: as §3

[5] = arabinose 1000 nM, raw OD600 reference: median of DMSO wells 0.294, cell-free background 0.041
[6] = arabinose 10000 nM, raw OD600 reference: median of DMSO wells 0.264, cell-free background 0.041
[7] = arabinose 100000 nM, raw OD600 reference: median of DMSO wells 0.201, cell-free background 0.041
[8] = arabinose 1000000 nM, raw OD600 reference: median of DMSO wells 0.193, cell-free background 0.041
[9] = arabinose 10000000 nM, raw OD600 reference: median of DMSO wells 0.146, cell-free background 0.041
[10] = arabinose induction (level): High, raw OD600 reference: median of DMSO wells 0.331, cell-free background 0.041
[11] = arabinose induction (level): Low, raw OD600 reference: median of DMSO wells 0.417, cell-free background 0.041
[12] = arabinose induction (level): High, raw OD600 reference: median of DMSO wells […], cell-free background 0.041
[13] = arabinose induction (level): Low, raw OD600 reference: median of DMSO wells 0.227, cell-free background 0.041
[14] = arabinose 100 nM, raw OD600 reference: median of DMSO wells 0.413, cell-free background 0.052
[15] = arabinose 10000000 nM, raw OD600 reference: median of DMSO wells […], cell-free background 0.052

Compound | growth [1] | growth (E. coli TESEC Mtb Alr [2]; [5]) | growth (E. coli TESEC Mtb Alr [2]; [6]) | growth (E. coli TESEC Mtb Alr [2]; [7]) | growth (E. coli TESEC Mtb Alr [2]; [8]) | growth (E. coli TESEC Mtb Alr [2]; [9]) | growth (E. coli TESEC Mtb Asd; [10]) | growth (E. coli TESEC Mtb Asd; [11]) | growth (E. coli TESEC Mtb DapB; [12]) | growth (E. coli TESEC Mtb DapB; [13]) | growth [3] | growth (E. coli TESEC Mtb Alr [4]; [14]) | growth (E. coli TESEC Mtb Alr [4]; [15])
CCc1cccc2c3c([nH]c12)C(CC)(CC(=O)O)OCC3 (stereo not given) [Etodolac] | 0.24 ± 0.0076 | 0.272 ± 0.0061 | 0.264 ± 0.01 | 0.162 ± 0.0052 | 0.147 ± 0.004 | 0.1376 ± 0.00061 | 0.276 ± 0.027 | 0.267 ± 0.017 | 0.195 ± 0.0073 | 0.261 ± 0.033 | 0.415 ± 0.021 | 0.409 ± 0.011 | 0.264 ± 0.013
CC(C)NC[C@@H](O)COc1ccc(CC(N)=O)cc1 [(R)-(+)-Atenolol] | 0.255 ± 0.004 | 0.322 ± 0.019 | 0.262 ± 0.012 | 0.221 ± 0.013 | 0.1771 ± 0.00066 | 0.161 ± 0.0073 | 0.485 ± 0.012 | 0.442 ± 0.033 | 0.243 ± 0.059 | 0.25 ± 0.017 | 0.546 ± 0.038 | 0.405 ± 0.019 | 0.342 ± 0.012
CCc1ccc(CCOc2ccc(CC3SC(=O)NC3=O)cc2)nc1 (stereo not given) [Pioglitazone] | 0.225 ± 0.0024 | 0.268 ± 0.012 | 0.267 ± 0.0054 | 0.176 ± 0.0064 | 0.164 ± 0.002 | 0.15 ± 0.0092 | 0.292 ± 0.045 | 0.334 ± 0.04 | 0.191 ± 0.0045 | 0.191 ± 0.011 | 0.577 ± 0.076 | 0.426 ± 0.018 | 0.358 ± 0.023
CC(=O)OCC(=O)[C@@]1(O)CC[C@H]2[C@@H]3CCC4=CC(=O)CC[C@]4(C)[C@@]3(F)[C@@H](O)C[C@@]21C [Fludrocortisone acetate] | 0.188 ± 0.0026 | 0.235 ± 0.021 | 0.255 ± 0.012 | 0.141 ± 0.0083 | 0.1074 ± 0.0007 | 0.128 ± 0.0027 | 0.249 ± 0.066 | 0.37 ± 0.092 | 0.188 ± 0.014 | 0.242 ± 0.039 | 0.459 ± 0.028 | 0.401 ± 0.0079 | 0.229 ± 0.02
CO/N=C(\C(=O)N[C@@H]1C(=O)N2C(C(=O)O)=C(COC(C)=O)CS[C@H]12)c1csc(N)n1 [Cefotaxime sodium salt] | 0.0395 ± 0.00046 | 0.0388 ± 0.0013 | 0.0398 ± 0.00026 | 0.0388 ± 0.0013 | 0.04017 ± 0.00038 | 0.04007 ± 0.0004 | 0.0625 ± 0.0074 | 0.0606 ± 0.002 | 0.0632 ± 0.014 | 0.0489 ± 0.0033 | 0.0462 ± 0.0019 | 0.0466 ± 0.0015 | 0.0529 ± 0.0023
O=C(O)CCCC[C@@H]1SC[C@@H]2NC(=O)N[C@@H]21 [Biotin] | 0.257 ± 0.0089 | 0.309 ± 0.0092 | 0.265 ± 0.016 | 0.217 ± 0.028 | 0.206 ± 0.018 | 0.145 ± 0.0046 | 0.347 ± 0.05 | 0.418 ± 0.045 | 0.18 ± 0.0081 | 0.208 ± 0.022 | 0.615 ± 0.056 | 0.408 ± 0.0076 | 0.354 ± 0.014
CCCc1cc(C(N)=S)ccn1 [Prothionamide] | 0.245 ± 0.011 | 0.295 ± 0.0059 | 0.269 ± 0.013 | 0.184 ± 0.028 | 0.174 ± 0.014 | 0.136 ± 0.0019 | 0.231 ± 0.011 | 0.388 ± 0.046 | 0.208 ± 0.013 | 0.221 ± 0.036 | 0.57 ± 0.0073 | 0.414 ± 0.013 | 0.36 ± 0.021
CN(C)CCCO[C@@H]1[C@H]2OC(C)(C)O[C@H]2O[C@@H]1[C@H](O)CO [Amiprilose hydrochloride] | 0.23 ± 0.012 | 0.304 ± 0.024 | 0.262 ± 0.0085 | 0.196 ± 0.0086 | 0.185 ± 0.0074 | 0.137 ± 0.003 | 0.411 ± 0.073 | 0.385 ± 0.076 | 0.199 ± 0.017 | 0.269 ± 0.046 | 0.613 ± 0.04 | 0.405 ± 0.013 | 0.337 ± 0.022
Oc1ncnc2[nH]ncc12 [Allopurinol] | 0.234 ± 0.0068 | 0.283 ± 0.013 | 0.241 ± 0.0057 | 0.189 ± 0.019 | 0.172 ± 0.0073 | 0.141 ± 0.0016 | 0.449 ± 0.032 | 0.435 ± 0.038 | 0.216 ± 0.019 | 0.234 ± 0.016 | 0.53 ± 0.078 | 0.41 ± 0.013 | 0.34 ± 0.015
C=C(CC)C(=O)c1ccc(OCC(=O)O)c(Cl)c1Cl [Ethacrynic acid] | 0.0566 ± 0.0011 | 0.242 ± 0.01 | 0.244 ± 0.0042 | 0.2 ± 0.005 | 0.171 ± 0.0037 | 0.144 ± 0.0087 | 0.171 ± 0.057 | 0.19 ± 0.074 | 0.18 ± 0.0058 | 0.181 ± 0.022 | 0.374 ± 0.014 | 0.376 ± 0.0052 | 0.374 ± 0.017
O=c1cc(-c2ccc(O)c(O)c2)oc2cc(O)cc(O)c12 [Luteolin] | 0.05467 ± 0.00021 | 0.0562 ± 0.0013 | 0.05 ± 0.0007 | 0.05233 ± 0.00025 | 0.0567 ± 0.0052 | 0.0518 ± 0.0022 | 0.0806 ± 0.023 | 0.063 ± 0.0053 | 0.0614 ± 0.0012 | 0.0607 ± 0.002 | 0.174 ± 0.18 | 0.152 ± 0.019 | 0.0574 ± 0.0016
CN(C)CCCOc1nn(Cc2ccccc2)c2ccccc12 [Benzydamine hydrochloride] | 0.183 ± 0.0043 | 0.224 ± 0.012 | 0.25 ± 0.0088 | 0.167 ± 0.0029 | 0.112 ± 0.0038 | 0.146 ± 0.0037 | 0.193 ± 0.043 | 0.348 ± 0.023 | 0.192 ± 0.023 | 0.216 ± 0.051 | 0.452 ± 0.0099 | 0.404 ± 0.0075 | 0.283 ± 0.021
C[C@@H](O)[C@H]1C(=O)N2C(C(=O)O)=C(SCCNC=N)C[C@H]12 [Imipenem] | 0.216 ± 0.0037 | 0.282 ± 0.0094 | 0.269 ± 0.0053 | 0.202 ± 0.035 | 0.174 ± 0.0056 | 0.136 ± 0.0047 | 0.296 ± 0.1 | 0.37 ± 0.065 | 0.198 ± 0.012 | 0.231 ± 0.015 | 0.271 ± 0.022 | 0.165 ± 0.11 | 0.111 ± 0.011
Cc1cc(NC(=O)C2=C(O)c3ccccc3S(=O)(=O)N2C)no1 [Isoxicam] | 0.25 ± 0.0032 | 0.255 ± 0.038 | 0.26 ± 0.0052 | 0.184 ± 0.033 | 0.184 ± 0.0038 | 0.135 ± 0.0033 | 0.252 ± 0.022 | 0.395 ± 0.081 | 0.199 ± 0.0028 | 0.216 ± 0.034 | 0.47 ± 0.018 | 0.412 ± 0.015 | 0.299 ± 0.037
NS(=O)(=O)c1cc(C(=O)O)cc(N2CCCC2)c1Oc1ccccc1 [Piretanide] | 0.243 ± 0.0085 | 0.28 ± 0.0043 | 0.278 ± 0.0094 | 0.22 ± 0.025 | 0.202 ± 0.0072 | 0.134 ± 0.0051 | 0.405 ± 0.0083 | 0.4 ± 0.034 | 0.21 ± 0.029 | 0.245 ± 0.025 | 0.444 ± 0.0057 | 0.4122 ± 0.0034 | 0.341 ± 0.0064
